The values that follow come from PubChem BioAssay (Tox21).

Unmarked numbers belong to inactive results. Records with an inconclusive call do not appear. Activity calls are given as the source filed them. Calls come from the whole dose curve; as a rule, active = well fitted curve in the direction sought with a large enough effect in the repeat runs; inconclusive = weak or mixed curves; inactive = no such curve, though single readings can be large; an effect the other way counts as inactive or inconclusive.

The nature of assay [1]: Caspase-3/7 induction in HepG2 cells by small molecules, qHTS assay (AID 1346978). Note: nearly all actives have a fitted effect of over 15% in size. The procedure, abridged: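 Caspase-3/7 induction was measured by Caspase-Glo 3/7 luminescence (30 min, room temperature) after a 17 hr compound exposure of wild-type HepG2 cells seeded at 2,000 per well and pre-incubated 5 hr.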
A short description of assay [2]: Caspase-3/7 induction in CHO-K1 cells by small molecules, qHTS cell viability counter screen (AID 1346979). Note: nearly all actives have a fitted effect of over 35% in size. In a few lines:
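CHO-K1 wt, 1,500 cells/well; 5hr pre-incubation 37C/5% CO2; compound pin transfer (DMSO); 16hr exposure; CellTiter-Fluor added, 1hr, fluorescence read.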
Background: qHTS replaces the single test concentration by a dilution series.

Assay [3] can be described thus: Caspase-3/7 induction in CHO-K1 cells by small molecules, qHTS assay (AID 1346980). Note: nearly all actives have a fitted effect of over 15% in size. In a few lines:
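Luminescent Caspase-Glo 3/7 read (30min, room temperature) quantified apoptosis induction. Cells were wild-type CHO-K1, treated with compound for 17hr at 37 C and 5% CO2.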

Assay [4] in a line: Caspase-3/7 induction in HepG2 cells by small molecules, qHTS cell viability counter screen (AID 1346981). Note: series mostly up to about 92 µM; nearly all actives have a fitted effect of over 30% in size. The procedure, abridged: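 Wild-type HepG2 cells (2,000/well) were allowed to settle for 5 hr at 37 C, 5% CO2, then dosed with compounds in DMSO by pin transfer. After 16 hr at 37 C, CellTiter-Fluor was added and fluorescence read 1 hr later.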
Assay [5] addresses Nuclear receptor subfamily 1 group I member 2 (Homo sapiens) (UniProt O75469). As to the kind of experiment: Human pregnane X receptor (PXR) small molecule agonists, qHTS assay (AID 1346982). Note: nearly all actives have a fitted effect of over 35% in size. Note: potency is the fitted concentration of half-maximal effect. In a few lines: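 PXR-Luc HepG2 cells (CYP3A4 promoter-driven luciferase) were seeded in medium with 5% charcoal-stripped FBS, left 5 hr at 37 C, then exposed to compounds in DMSO for 24 hr. Luminescence was read after ONE-Glo addition.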

Assay [6] deals with Cytochrome P450 2D6 (Homo sapiens) (UniProt P10635). In words: Cytochrome P450 Family 2 Subfamily D Member 6 (CYP2D6) small molecule antagonists: luciferase reporter qHTS assay (AID 1671196). For activity change, negative = inhibition: series mostly up to about 120 µM. Note: nearly all actives have a fitted effect of over 50% in size. Note: potency is the fitted concentration of half-maximal effect. The procedure, abridged: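 CYP2D6 enzyme–substrate mix was held with compound for 10 min at room temperature, then NADPH regeneration solution was added and the reaction ran 1 h at room temperature. Luciferin product was detected by luminescence after 20 min with detection reagent.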
(Reporter assays use an easily measured gene product as a stand-in for the process of interest.)

The target in assay [7] is Cytochrome P450 2C19 (Homo sapiens) (UniProt P33261). In words: Cytochrome P450 Family 2 Subfamily C Member 19 (CYP2C19) small molecule antagonists: luciferase reporter qHTS assay (AID 1671197). For activity change, negative = inhibition: series mostly up to about 120 µM. Note: nearly all actives have a fitted effect of over 65% in size. Note: potency is the fitted concentration of half-maximal effect. The procedure, abridged:
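Inhibition of CYP2C19 was scored from loss of luminescence in a P450-Glo proluciferin substrate assay, NADPH-started and run 1 h at 37C, with ketoconazole as positive control.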

Assay [8] deals with Cytochrome P450 2C9 (Homo sapiens) (UniProt P11712). In words: Cytochrome P450 Family 2 Subfamily C Member 9 (CYP2C9) small molecule antagonists: luciferase reporter qHTS assay (AID 1671198). For activity change, negative = inhibition: series mostly up to about 120 µM. Note: nearly all actives have a fitted effect of over 50% in size. Note: potency is the fitted concentration of half-maximal effect. In a few lines:
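Enzyme-substrate mix preincubated with compound 10 min at room temperature; reaction started with NADPH regeneration solution, 1 h 37C. Luminescent luciferin product read after 20 min detection reagent.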

In assay [9] the target is Voltage-gated inwardly rectifying potassium channel KCNH2 (Homo sapiens) (UniProt Q12809). As to the kind of experiment: Human Ether-a-go-go-Related Gene (hERG) channel small molecule antagonists: fluorescence cell-based qHTS assay (AID 1671200).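 For activity change, negative = inhibition: hERG-expressing U2OS cells given a thallium stimulus after FluxOR II dye loading; series mostly up to about 77 µM.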 Note: nearly all actives have a fitted effect of over 50% in size. Note: potency is the fitted concentration of half-maximal effect. The procedure, abridged: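 Read-out: thallium influx as a surrogate for potassium, tracked as fluorescence (480 nm ex/540 nm em) every second for 2 min after Stimulus Buffer addition in dye-loaded hERG-U2OS cells.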
(In general: Block of hERG is tested as a sign of cardiac risk.)

In assay [10] the target is Cytochrome P450 3A4 (Homo sapiens) (UniProt P08684). In words: Cytochrome P450 Family 3 Subfamily A Member 4 (CYP3A4) small molecule antagonists: luciferase reporter qHTS assay (AID 1671201). For activity change, negative = inhibition: series mostly up to about 120 µM. Note: nearly all actives have a fitted effect of over 50% in size. Note: potency is the fitted concentration of half-maximal effect. The procedure, abridged:
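Luminescent readout (RLU) proportional to CYP3A4 activity, from luciferin generated off a proluciferin substrate. Enzyme–substrate mix plus compound 10 min at room temp, NADPH regeneration 1 h, detection reagent 20 min.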

Assay [11] has as its target Cytochrome P450 1A2 (Homo sapiens) (UniProt P05177). In words: Cytochrome P450 Family 1 Subfamily A Member 2 (CYP1A2) small molecule antagonists: luciferase reporter qHTS assay (AID 1671199). For activity change, negative = inhibition: series mostly up to about 120 µM. Note: nearly all actives have a fitted effect of over 50% in size. Note: potency is the fitted concentration of half-maximal effect. In a few lines: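 Human CYP1A2 activity measured with a P450-Glo proluciferin substrate; compounds in DMSO preincubated 10 min at room temperature with enzyme-substrate mix, then NADPH regeneration system added for 1 h. Luciferin detection reagent, 20 min, luminescence read.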
% is set by controls: 0 for no effect and ±100 for the full control effect.

Sequence of Cytochrome P450 2C9 (Homo sapiens) (P11712 whole entry, looked up): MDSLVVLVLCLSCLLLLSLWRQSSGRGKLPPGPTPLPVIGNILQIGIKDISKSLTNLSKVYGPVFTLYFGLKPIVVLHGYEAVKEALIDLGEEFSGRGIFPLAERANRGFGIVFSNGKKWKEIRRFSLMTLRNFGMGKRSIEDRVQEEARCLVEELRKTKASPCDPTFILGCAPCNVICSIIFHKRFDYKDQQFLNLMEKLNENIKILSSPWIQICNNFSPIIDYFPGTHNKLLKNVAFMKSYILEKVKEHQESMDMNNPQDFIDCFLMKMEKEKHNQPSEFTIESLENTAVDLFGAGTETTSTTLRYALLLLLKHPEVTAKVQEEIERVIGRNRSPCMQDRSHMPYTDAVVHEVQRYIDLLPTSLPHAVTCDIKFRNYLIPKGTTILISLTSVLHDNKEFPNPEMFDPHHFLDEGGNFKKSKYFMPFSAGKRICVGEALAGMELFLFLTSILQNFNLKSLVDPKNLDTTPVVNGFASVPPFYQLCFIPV
Sequence of Voltage-gated inwardly rectifying potassium channel KCNH2 (Homo sapiens) (Q12809 whole entry, looked up): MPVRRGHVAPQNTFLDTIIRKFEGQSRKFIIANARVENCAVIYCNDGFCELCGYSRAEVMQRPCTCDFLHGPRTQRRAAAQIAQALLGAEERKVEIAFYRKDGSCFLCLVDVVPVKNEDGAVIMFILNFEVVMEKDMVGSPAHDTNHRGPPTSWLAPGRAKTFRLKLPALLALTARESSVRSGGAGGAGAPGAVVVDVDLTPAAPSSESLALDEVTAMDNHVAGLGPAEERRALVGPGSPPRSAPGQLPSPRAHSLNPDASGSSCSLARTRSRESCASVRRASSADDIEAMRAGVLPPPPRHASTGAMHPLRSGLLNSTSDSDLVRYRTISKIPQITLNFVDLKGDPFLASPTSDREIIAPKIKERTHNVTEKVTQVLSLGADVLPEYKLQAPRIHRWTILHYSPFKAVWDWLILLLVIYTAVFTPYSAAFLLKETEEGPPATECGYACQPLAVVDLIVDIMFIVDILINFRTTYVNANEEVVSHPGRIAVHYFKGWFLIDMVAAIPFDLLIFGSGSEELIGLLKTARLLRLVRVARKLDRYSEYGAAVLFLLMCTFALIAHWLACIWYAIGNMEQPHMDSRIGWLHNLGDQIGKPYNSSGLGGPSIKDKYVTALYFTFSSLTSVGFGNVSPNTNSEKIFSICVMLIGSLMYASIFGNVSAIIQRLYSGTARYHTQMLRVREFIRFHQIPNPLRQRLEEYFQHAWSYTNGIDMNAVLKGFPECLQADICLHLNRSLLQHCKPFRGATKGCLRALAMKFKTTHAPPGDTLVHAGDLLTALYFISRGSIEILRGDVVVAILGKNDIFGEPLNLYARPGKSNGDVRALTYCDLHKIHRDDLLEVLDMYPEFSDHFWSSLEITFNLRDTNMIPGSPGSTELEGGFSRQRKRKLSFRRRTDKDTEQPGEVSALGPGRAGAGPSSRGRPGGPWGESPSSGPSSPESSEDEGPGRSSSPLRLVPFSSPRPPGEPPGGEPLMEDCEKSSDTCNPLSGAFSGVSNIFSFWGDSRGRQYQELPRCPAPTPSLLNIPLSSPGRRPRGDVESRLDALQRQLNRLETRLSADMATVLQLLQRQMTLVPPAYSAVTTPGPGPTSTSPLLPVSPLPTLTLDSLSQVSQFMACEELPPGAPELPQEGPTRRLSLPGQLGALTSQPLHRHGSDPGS
Sequence of Nuclear receptor subfamily 1 group I member 2 (Homo sapiens) (O75469 whole entry, looked up): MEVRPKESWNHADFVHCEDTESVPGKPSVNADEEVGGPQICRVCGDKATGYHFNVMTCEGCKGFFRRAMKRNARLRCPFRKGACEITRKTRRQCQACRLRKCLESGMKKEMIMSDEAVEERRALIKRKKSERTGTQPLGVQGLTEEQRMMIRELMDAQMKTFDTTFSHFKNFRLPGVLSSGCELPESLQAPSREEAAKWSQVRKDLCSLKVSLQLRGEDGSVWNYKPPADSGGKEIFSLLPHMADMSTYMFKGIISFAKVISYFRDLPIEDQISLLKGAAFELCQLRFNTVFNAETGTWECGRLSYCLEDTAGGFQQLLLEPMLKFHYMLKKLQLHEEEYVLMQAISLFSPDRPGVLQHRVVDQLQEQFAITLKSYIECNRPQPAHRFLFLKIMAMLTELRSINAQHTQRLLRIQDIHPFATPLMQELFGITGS
Sequence of Cytochrome P450 2D6 (Homo sapiens) (P10635 whole entry, looked up): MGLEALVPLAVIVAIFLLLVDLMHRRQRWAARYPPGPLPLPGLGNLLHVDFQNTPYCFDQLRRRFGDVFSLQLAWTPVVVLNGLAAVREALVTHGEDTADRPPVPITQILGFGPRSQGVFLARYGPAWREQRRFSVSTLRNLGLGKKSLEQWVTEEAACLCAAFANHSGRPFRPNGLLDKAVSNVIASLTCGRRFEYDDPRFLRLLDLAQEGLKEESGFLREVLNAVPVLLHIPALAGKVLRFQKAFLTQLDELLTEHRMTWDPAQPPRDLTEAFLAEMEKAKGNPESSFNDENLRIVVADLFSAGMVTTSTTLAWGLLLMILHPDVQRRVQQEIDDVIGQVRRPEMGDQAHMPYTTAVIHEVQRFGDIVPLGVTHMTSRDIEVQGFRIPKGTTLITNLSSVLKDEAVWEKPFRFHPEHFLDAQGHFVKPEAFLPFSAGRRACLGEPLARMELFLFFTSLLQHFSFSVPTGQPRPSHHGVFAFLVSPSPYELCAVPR
Sequence of Cytochrome P450 2C19 (Homo sapiens) (P33261 whole entry, looked up): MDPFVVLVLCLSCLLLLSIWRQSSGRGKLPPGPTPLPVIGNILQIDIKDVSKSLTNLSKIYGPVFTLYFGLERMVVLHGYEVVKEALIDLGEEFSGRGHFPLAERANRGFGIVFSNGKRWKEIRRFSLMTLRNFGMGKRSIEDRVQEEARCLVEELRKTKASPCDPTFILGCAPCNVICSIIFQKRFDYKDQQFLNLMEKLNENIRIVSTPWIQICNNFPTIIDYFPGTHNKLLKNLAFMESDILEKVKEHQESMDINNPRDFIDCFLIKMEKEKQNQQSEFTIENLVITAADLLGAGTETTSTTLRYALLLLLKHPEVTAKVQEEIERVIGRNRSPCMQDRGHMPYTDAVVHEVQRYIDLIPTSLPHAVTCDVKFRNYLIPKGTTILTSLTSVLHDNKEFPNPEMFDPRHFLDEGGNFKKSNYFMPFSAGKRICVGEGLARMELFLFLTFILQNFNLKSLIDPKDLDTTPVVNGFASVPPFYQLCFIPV
Sequence of Cytochrome P450 3A4 (Homo sapiens) (P08684 whole entry, looked up): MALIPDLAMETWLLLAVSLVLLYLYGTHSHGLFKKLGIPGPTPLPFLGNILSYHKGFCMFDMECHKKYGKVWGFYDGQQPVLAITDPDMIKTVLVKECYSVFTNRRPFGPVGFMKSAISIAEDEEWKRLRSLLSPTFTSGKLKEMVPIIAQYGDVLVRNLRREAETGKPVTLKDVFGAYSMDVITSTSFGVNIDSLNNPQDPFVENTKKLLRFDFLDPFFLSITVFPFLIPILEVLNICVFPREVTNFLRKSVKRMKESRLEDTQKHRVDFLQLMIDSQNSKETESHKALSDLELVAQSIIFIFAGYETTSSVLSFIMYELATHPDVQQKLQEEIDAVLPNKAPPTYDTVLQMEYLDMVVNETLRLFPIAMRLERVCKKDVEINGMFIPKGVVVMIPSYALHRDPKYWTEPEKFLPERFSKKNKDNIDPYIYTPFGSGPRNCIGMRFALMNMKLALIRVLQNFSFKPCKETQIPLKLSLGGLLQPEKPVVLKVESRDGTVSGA
Sequence of Cytochrome P450 1A2 (Homo sapiens) (P05177 whole entry, looked up): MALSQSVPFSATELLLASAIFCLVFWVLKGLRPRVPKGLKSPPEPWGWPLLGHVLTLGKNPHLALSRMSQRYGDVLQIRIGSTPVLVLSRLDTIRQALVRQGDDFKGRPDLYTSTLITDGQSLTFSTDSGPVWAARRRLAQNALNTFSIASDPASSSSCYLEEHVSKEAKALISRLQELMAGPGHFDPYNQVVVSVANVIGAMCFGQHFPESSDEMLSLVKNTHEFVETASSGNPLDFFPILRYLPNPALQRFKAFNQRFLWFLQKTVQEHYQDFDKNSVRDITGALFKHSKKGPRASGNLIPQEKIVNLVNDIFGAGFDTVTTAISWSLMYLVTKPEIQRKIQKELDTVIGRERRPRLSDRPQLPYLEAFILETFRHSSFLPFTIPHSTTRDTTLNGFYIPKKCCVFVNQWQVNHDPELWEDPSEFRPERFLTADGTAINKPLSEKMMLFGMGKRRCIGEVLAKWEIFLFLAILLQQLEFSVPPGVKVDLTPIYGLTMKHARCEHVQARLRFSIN

Regarding `CCCCCCCOC(=O)CCC`, the Potency result in assay [1], in assay [2], in assay [4], in assay [5], in assay [8] and in assay [9] was “inactive” in each case. Further, the Potency entry in assay [10] is “inactive”. Moreover, the result in [3] was inactive. In addition, the Potency is 20 µM (active) in assay [6] and 79.6 µM (active) in [7].

As for `Cc1ccc(C=O)s1`, the Potency result in assay [1], in [2], in assay [4], in assay [5], in assay [6] and in assay [7] was “inactive” throughout. Also, the Potency result in assay [8], in assay [9] and in assay [10] was “inactive” throughout. For the same compound, the call in assay [3] was inactive.

For the compound `COC(=O)/C=C(/C)N`, the Potency result in assay [1], in assay [2], in assay [4], in [5], in assay [6] and in assay [7] was “inactive” throughout. Moreover, the Potency result in [8], in assay [9] and in assay [10] was “inactive” in each case. Besides, in assay [3], the compound was called inactive.

Regarding `CC1(C)C(=O)N(Cl)C(=O)N1Br`, the Potency entry in assay [1], in assay [2], in assay [4], in assay [5], in assay [6] and in [11] was “inactive” throughout. Further, the Potency result in [9] is “inactive”. For the same compound, in [3], the compound was called inactive.

For the compound `CC(C)C(=O)OC/C=C/c1ccccc1`, the Potency result in [1], in assay [2], in assay [4], in assay [5], in assay [6] and in assay [9] was “inactive” throughout. Besides, the Potency result in [10] was “inactive”. In addition, the result in [3] was inactive. Moreover, the Potency was 39.9 µM (active) in assay [7] and 35.6 µM (active) in assay [8].

Regarding `Cn1cnc2c(F)c(Nc3ccc(Br)cc3Cl)c(C(=O)NOCCO)cc21`, the Potency result in assay [1], in assay [2], in [4], in assay [5], in assay [6] and in assay [9] was “inactive” throughout. In addition, the compound was classed as inactive in [3]. The figures for the Potency in [7] and in assay [8] were 8.71 µM (active) and 13.8 µM (active), respectively.

On to `CCCC1CCC(=O)O1` (stereo not drawn), for which the Potency entry in [1], in assay [2], in [4], in assay [5], in [6] and in assay [7] was “inactive” each time. For the same compound, the Potency entry in assay [8], in assay [9] and in assay [10] was “inactive” throughout. Moreover, the compound was classed as inactive in [3].

On to `CCCCC(CC)COC(=O)COc1cc(Cl)c(Cl)cc1Cl` (stereo not drawn), for which the Potency entry in assay [1], in assay [2], in assay [4], in [5] and in assay [9] was “inactive” each time. In addition, the outcome in assay [3] was inactive. The Potency was 7.1 µM (active) in assay [7], 8.94 µM (active) in assay [8], 15.9 µM (active) in [11] and 6.33 µM (active) in [10].

As for `CC(C)=CCCC(C)CCOC=O` (stereo not drawn), the Potency result in assay [1], in assay [2], in assay [4], in [5], in [6] and in [9] was “inactive” throughout. Besides, the compound was called inactive in [3]. Besides, the Potency in assay [8] was 71 µM (active); in assay [10] it was 35.6 µM (active).

`CCOc1ccccc1N`: the Potency entry in assay [1], in assay [2], in assay [4] and in assay [5] was “inactive” throughout. The compound was called inactive in assay [3]. The Potency was 22.3 µM (active) in assay [7]; 31.5 µM (active) in [8]; 19.9 µM (active) in assay [11]; 21.7 µM (active) in assay [9]; 15.8 µM (active) in assay [10].

Consider `O=C(O)c1ccccc1Nc1cc(Cl)ccc1C(=O)O`, for which, in assay [1], the caspase activation was 0.287% [at 19 µM]. For the same compound, the results for the activity change, negative = cytotoxicity in assay [2] and in [4] were 5.08% [at 19 µM] and 3.27% [at 19 µM], respectively. Also, in assay [3], the caspase-3/7 activation is 1.36% [at 19 µM]. Further, the activation in assay [5] was 5.75% [at 19 µM]. Further, the Potency in assay [6] was 1.51 µM (active). Moreover, the Potency entry in assay [8] and in assay [11] was “inactive” each time. Besides, the figures for the activity change, negative = inhibition in assay [9] and in assay [10] were 6.42% [at 15.8 µM] and 34.1% [at 23.6 µM], respectively.

On to `CCCCCCC`, for which the Potency entry in assay [1], in assay [2], in [4], in assay [5], in assay [6] and in assay [8] was “inactive” throughout. Moreover, the Potency result in assay [11], in assay [9] and in assay [10] was “inactive” each time. Besides, the call in assay [3] was inactive.

For `CCNCCO`, the Potency entry in [1], in assay [2], in assay [4], in assay [5], in assay [6] and in assay [7] was “inactive” in each case. For the same compound, the Potency entry in assay [8], in assay [11], in assay [9] and in [10] was “inactive” throughout. For the same compound, the call in assay [3] was inactive.

For `CCCCCOc1ccc(C2SC(=O)NC2=O)cc1OCC` (stereo not drawn), the Potency entry in assay [1], in assay [2], in assay [4], in assay [6], in [7] and in [9] was “inactive” in each case. Further, the result in assay [3] was inactive. The Potency in assay [5] was 29.8 µM (active); in [8], 9.77 µM (active).

Take `CCOC(=O)c1cc(=O)c2c(OCC(COc3cccc4oc(C(=O)OCC)cc(=O)c34)OC(=O)[C@@H](N)CCCCN)cccc2o1`: the Potency result in assay [1], in assay [2], in assay [4], in assay [5], in [6] and in assay [7] was “inactive” in each case. For the same compound, the Potency result in [9] is “inactive”. Besides, in assay [3], the compound was classed as inactive. Moreover, the Potency in assay [8] is 15.5 µM (active).

For `O=C1CCCc2ccccc21`, the Potency result in [1], in assay [2], in assay [4], in [7], in assay [8] and in assay [9] was “inactive” throughout. Also, the Potency result in assay [10] was “inactive”. In addition, the compound was called inactive in [3]. Moreover, the figures for the Potency in [5] and in assay [11] were 39 µM (active) and 36 µM (active), respectively.

In the case of `O=C1CCCCCCCCCCC(=O)OCCO1`, the Potency entry in assay [1], in [2], in assay [4], in assay [5], in assay [6] and in assay [9] was “inactive” in each case. The result in [3] was inactive. Also, the Potency in assay [7] is 35.6 µM (active); in [11] it was 22.4 µM (active); in assay [10], 31.7 µM (active).

For the compound `CC(C)(CO)[C@@H](O)C(=O)NCCC(=O)O`, the Potency result in [1], in assay [2], in assay [4], in assay [5], in assay [6] and in assay [7] was “inactive” in each case. Further, in [10], the Potency entry was “inactive”. For the same compound, the result in [3] was inactive.

For `CC(=O)OC(C)OC(C)=O`, the Potency result in [1], in assay [2], in [4], in assay [5], in assay [7] and in [8] was “inactive” in each case. Moreover, the Potency result in [9] and in assay [10] was “inactive” in each case. In addition, the result in assay [3] was inactive.

With `Cc1cc(S(=O)(=O)O)c(N)cc1Cl`, the Potency entry in [1], in [2], in [4], in assay [5], in [11] and in assay [9] was “inactive” throughout. Further, the Potency entry in [10] is “inactive”. In [3], the call was inactive. In addition, the Potency in assay [7] is 80.5 µM (active); in assay [8] it was 28.6 µM (active).

For `CCCCCCn1c(=O)c2c(ncn2C)n(C)c1=O`, the Potency entry in assay [1], in [2], in assay [4], in [5], in assay [6] and in assay [8] was “inactive” each time. Moreover, the Potency entry in [9] and in assay [10] was “inactive” in each case. The result in assay [3] was inactive. Besides, the Potency in [7] is 30.9 µM (active); in [11], 15.5 µM (active).

Turning to `COc1cc(Cl)ccc1Cl`, the Potency entry in [1], in assay [2], in assay [4], in assay [5], in assay [7] and in assay [8] was “inactive” throughout. Also, the Potency result in assay [9] and in assay [10] was “inactive” in each case. Besides, in assay [3], the outcome was inactive. Further, the Potency in assay [11] was 36.3 µM (active).

In the case of `CC(=O)O[C@H]1CC[C@@]2(C)C(=CC[C@@H]3[C@@H]2CC[C@]2(C)C(C(C)=O)=CC[C@@H]32)C1`, the Potency entry in [1], in assay [2], in [4], in assay [5], in assay [7] and in [8] was “inactive” each time. Also, the Potency entry in assay [11], in assay [9] and in [10] was “inactive” in each case. The compound was classed as inactive in assay [3].
